Source: PubChem BioAssay AID720582 (The Scripps Research Institute Molecular Screening Center, 2013)
Among all 370,000 compounds or so, about 2,300 (0.62%) were called active.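 Rule for the calls: active = inhibition above a per-campaign cutoff equal to the mean of compounds falling between control-based bounds plus 3 SD (cut at about 20% in these data); inactive = the rest.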 What follows is part of a selection rich in actives, with near analogues and random picks from the rest.

The compounds below were run against Disintegrin and metalloproteinase domain-containing protein 10 (Homo sapiens) (UniProt O14672) (assay: blockers of ADAM10 peptide cleavage – biochemical, QFRET, HTS, primary screen (AID 720582;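 note: 0% = DMSO wells while the 100% control is not disclosed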)). Settings: recombinant ADAM10, EDANS/DABCYL FRET peptide cleavage, 3 h; at 7 µM; active compounds read high.
Disintegrin and metalloproteinase domain-containing protein 10 (Homo sapiens), sequence (O14672 214-748 limits assumed): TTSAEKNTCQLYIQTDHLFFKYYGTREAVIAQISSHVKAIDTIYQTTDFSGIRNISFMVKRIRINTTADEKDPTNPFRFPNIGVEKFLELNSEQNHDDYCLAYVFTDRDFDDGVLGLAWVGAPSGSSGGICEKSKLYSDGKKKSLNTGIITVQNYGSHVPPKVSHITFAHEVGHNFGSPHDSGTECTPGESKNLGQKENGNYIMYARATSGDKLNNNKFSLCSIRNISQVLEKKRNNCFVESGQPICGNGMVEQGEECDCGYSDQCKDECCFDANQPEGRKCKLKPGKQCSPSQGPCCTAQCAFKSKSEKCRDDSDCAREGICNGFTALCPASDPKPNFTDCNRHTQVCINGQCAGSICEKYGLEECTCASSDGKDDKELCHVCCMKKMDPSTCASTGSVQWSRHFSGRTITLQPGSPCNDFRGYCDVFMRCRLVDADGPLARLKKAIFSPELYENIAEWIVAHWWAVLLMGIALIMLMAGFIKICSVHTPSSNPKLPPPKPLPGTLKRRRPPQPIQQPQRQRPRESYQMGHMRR

Compound | inhibition
CN(C)c1ccc(NC(=S)N(CCc2ccccc2)C2CC(=O)N(c3c(Cl)cccc3Cl)C2=O)cc1 (stereo not given) | 11.2% (inactive)
O=C(NCCNc1ccc([N+](=O)[O-])cc1)c1cccc2c(Br)cccc12 | -54.2% (inactive)
CCOc1ccc(N(CC(=O)Nc2c(C)n(C)n(-c3ccccc3)c2=O)S(=O)(=O)c2ccc(Cl)s2)cc1 | 7.29% (inactive)
COC(=O)[C@]12C[C@H](CC(=O)NCc3ccccc3)C(=O)N(Cc3ccccc3)C1=C[C@H](COCc1ccccc1)O[C@@H]2C | 6.96% (inactive)
Cc1cc(=O)[nH]c(SCC(=O)Nc2ccc(Cl)cc2C)n1 | -0.31% (inactive)
C=CC[C@@H](Cc1ccc(F)cc1)C(=O)OC[C@H]1CCCN1C(=O)[C@H](CC=C)CC(=O)N(CCO)Cc1ccccc1 | -2.18% (inactive)
COC(=O)[C@H](C(C)C)N(CCCc1cn(Cc2ccccc2)nn1)S(=O)(=O)c1ccc(F)cc1Br | 2.42% (inactive)
O=C(CC1SC(=Nc2ccccc2)N(Cc2ccccn2)C1=O)Nc1cccc(Cl)c1 (stereo not given) | 21.2% (active)
COc1ccc(N2CCN(CCNS(=O)(=O)c3ccc([N+](=O)[O-])cc3)CC2)cc1 | 5.38% (inactive)
C[C@@H]1NC(=O)[C@@]2(C)[C@@H](c3ccccc3)[C@H]3COc4ccccc4[C@@H]3N2C1=O | -7.53% (inactive)
O=C(COC(=O)Cc1c[nH]c2ccccc12)NCCc1ccccc1 | 7.22% (inactive)
CC(C)N1CCCCC(NC(=O)c2ccc3ccccc3c2)C1=O (stereo not given) | -1.93% (inactive)
FC(F)(F)c1cccc(Cn2ccc3ccc(-c4ccc5ccn(Cc6ccccc6)c5c4)cc32)c1 | -38.5% (inactive)
CCOC(=O)[C@@]12CCC3=C1N(CCC3)C(=O)[C@H](CC(=O)N1CCN(C(=O)c3ccco3)CC1)C2 | 0.02% (inactive)
NS(=O)(=O)c1ccc(NC(=S)NC(=O)c2cccnc2)cc1 | -8.74% (inactive)
Cc1cccc(C(=O)N2CCc3c([nH]c4ccccc34)C2CC(C)C)n1 (stereo not given) | -15.2% (inactive)
O=C(Nc1ccc(Cl)c(Cl)c1)N1CC=C(c2ccccc2)CC1 | -19.8% (inactive)
CN1[C@H](Cc2ccccc2)COc2cccc(N3CCSCC3)c2S1(=O)=O | -1.57% (inactive)
N#Cc1nc(COc2ccc(-c3ccccc3)cc2)oc1NCc1cccnc1 | 23.1% (active)
COc1ccccc1C(=O)CSc1nnc(-c2ccccn2)n1-c1ccccc1 | -1.9% (inactive)
COc1cccc(CNC(=O)C2CCCN(c3nc4ccccc4o3)C2)c1OC (stereo not given) | 2.5% (inactive)
COc1cc(C2C(C(=O)c3ccco3)=C(O)C(=O)N2c2cc(C)on2)ccc1OCc1ccccc1 (stereo not given) | -2.12% (inactive)
CCOc1ccccc1-c1cc(C(=O)N/N=C(\C)c2cccnc2)c2ccccc2n1 | 0.58% (inactive)
CCOC(=O)Cn1c(SC)nc2sc3c(c2c1=O)CC(C)(C)OC3 | -52.7% (inactive)
O=C(c1ccccc1)c1ccc(-c2ccccc2C(=O)NC2CCCCN(Cc3ccc(Cl)cc3)C2=O)cc1 (stereo not given) | 0.76% (inactive)
CCCCCc1c(-c2ccc(OC)c(OC)c2)ncn1CCc1ccccc1OC | 22.3% (active)
CCOC(=O)[C@]12CCCC3=C1N(CCC3)C(=O)[C@@H](CC(=O)NCC13CC4CC(CC(C4)C1)C3)C2 | 3.03% (inactive)

Compound | inhibition
O=C(OC12CCCN(C1)/C(=C/c1ccccc1)C2)c1ccco1 (stereo not given) | 8.44% (inactive)
COCC(=O)N[C@@H]1C[C@@H]2O[C@@H](CO)CC[C@@H]2O[C@@H]1CCc1ccc(-c2ccccc2)cc1 | 4.87% (inactive)
O=C(N1CCOCC1)N1CC[C@H]2[C@H](CCCN2Cc2ccc(F)cc2)C1 | -0.66% (inactive)
C=CCOC/C=C/C#CCN(CC=C)Cc1ccc(OC)cc1OC | -0.01% (inactive)
O=C(C(=O)N1CCC(CNS(=O)(=O)Cc2ccccc2)CC1)c1cc2ccccc2o1 | 0.44% (inactive)
CCCOc1ccc(F)cc1-c1cc(C(=O)NCc2ccc(F)cc2)[nH]n1 | 15.3% (inactive)
O=C(Oc1cccc(N2C(=O)C3C4c5ccccc5C(c5ccccc54)C3C2=O)c1)c1ccco1 (stereo not given) | 20.3% (active)
Cc1ccc(C)c(NC(=S)NNC(=O)c2csc(C)c2)c1 | 24.9% (active)
COc1ccc([C@H]2CC(=O)C=C(c3ccc(OC(F)(F)F)cc3)C2)cc1OC | 21% (active)
CNC(=S)N/N=C/c1ccc(OCc2ccccc2)c(Br)c1 | -17% (inactive)
O=C(COC(=O)COc1ccccc1F)Nc1cccc(S(=O)(=O)N2CCCCC2)c1 | -11.9% (inactive)
COC(=O)[C@]12C[C@H](CC(=O)NCc3ccccc3)C(=O)N(CCC3=CCCCC3)C1=C[C@H](C(C)C)O[C@@H]2C1CC1 | 15.1% (inactive)
CC(=O)Nc1ccc(C(=O)Nc2cccc(S(=O)(=O)NC3=NCCC3)c2)cc1 | -1.25% (inactive)
O=C1[C@H]2[C@@H](c3ccc(F)cc3)N3C(=O)N(c4ccc(C(F)(F)F)cc4)C(=O)[C@@]3(Cc3ccccc3)[C@H]2C(=O)N1C1CCCCC1 | 22.2% (active)
Cc1ccc(-n2c(SCC(=O)Nc3ccc(S(=O)(=O)Nc4nccs4)cc3)nnc2-c2ccncc2)cc1 | -1.24% (inactive)
S=c1[nH]ccn1-c1ccc(Cl)cc1 | -2.53% (inactive)
Cc1ccccc1CN1CCCCC(NC(=O)c2cccc(C#N)c2)C1=O (stereo not given) | -1.06% (inactive)
CCOc1ccc(-n2c(SCC(=O)Nc3cc(C)c(NC(=O)c4ccccc4)cc3OC)nnc2-c2cccs2)cc1 | 17.4% (inactive)
CC(CCN1CCC(C(O)(c2ccccc2)c2ccccc2)CC1)Oc1ccc(Cl)cc1 (stereo not given) | 6% (inactive)
CC[C@@H](CCC(=O)N(c1ccccc1)c1ccccc1)C1CC1 | -6.31% (inactive)
C=CCN(Cc1ccc2c(c1)OCO2)C(C#CC1CC1)C(C)(C)C (stereo not given) | -9.94% (inactive)
O=Cc1cn(CCOc2ccc(F)cc2)c2ccccc12 | 20.7% (active)
COc1ccc(C(N)c2csc(NC(=O)Nc3cccc(C(F)(F)F)c3)n2)cc1 (stereo not given) | 25.5% (active)
O=C(NCCC1=CCCCC1)C1CCN(S(=O)(=O)c2ccc(Cl)s2)CC1 | -5.18% (inactive)
O=C(COC(=O)Cc1ccc(Br)cc1)Nc1ccc(N2CCOCC2)cc1 | -15.2% (inactive)
COc1cc(C(=S)NCc2ccccc2)cc(Br)c1O | 10.6% (inactive)
O=C(CSc1nnc(COc2ccccc2)n1Cc1ccco1)c1ccc2ccccc2c1 | 9.91% (inactive)

Compound | inhibition
CC1(C(=O)NCc2ccc3c(c2)OCO3)CCN1C(=O)Cc1cccc2ccccc12 (stereo not given) | -4.08% (inactive)
O=C(CSc1nc2ccccc2o1)N/N=C/c1ccccc1C(=O)O | 5.59% (inactive)
O=S(=O)(c1ccc(Br)cc1)c1nc(-c2ccccc2)oc1NCc1cccnc1 | 4.12% (inactive)
O=C(Nc1cccc(S(=O)(=O)Nc2ccc(Cl)cc2)c1)c1ccc2c(c1)OCCO2 | 20.5% (active)
CCC(CO)Nc1cccc2c1S(=O)(=O)N(Cc1cn(Cc3ccccc3C(F)(F)F)nn1)Cc1ccccc1O2 (stereo not given) | -15.3% (inactive)
COc1cccc(NC(=O)C2c3cc(OC)c(OC)cc3C(=O)N(C)C2c2cccnc2)c1 (stereo not given) | -5.09% (inactive)
CCCCC(=O)NNC(=S)NC(=O)C(c1ccccc1)c1ccccc1 | 7.07% (inactive)
CN1C[C@]2(C=C3CCCCC3n3c(=O)n(-c4ccccc4)c(=O)n32)N=C1NC(=O)c1ccccc1 (stereo not given in full) | 5.49% (inactive)
C=C(C)C#CC(Cc1ccccc1)N(CC1CC1)/C(N)=N/C(=O)OCc1ccccc1 (stereo not given) | -71.4% (inactive)
CC(C)Oc1cc(F)ccc1-c1cc(C(=O)Nc2ccc(F)cc2)[nH]n1 | 5.58% (inactive)
COc1ccc([C@H]2CC(=O)C=C(c3ccc(CO)cc3)C2)cc1 | -0.95% (inactive)
COC(=O)c1ccccc1-n1cc(COC(=O)NCCc2ccccc2)nn1 | -5.72% (inactive)
COC(=O)[C@@]12C[C@@H](CC(=O)NCCCCc3ccccc3)C(=O)N(Cc3ccccc3)C1=CCC(C)(C)C2 | 14.6% (inactive)
C=CC[C@H](CC(=O)N(CCO)Cc1ccccc1)C(=O)N[C@@H](COC(=O)[C@@H](CC=C)Cc1ccc(F)cc1)Cc1ccccc1 | 28% (active)
COc1cc(SC)ccc1C(=O)Nc1nc(C)cs1 | -7.24% (inactive)
c1coc(CCNc2ncnc3ccc(-c4ccc5c(c4)OCO5)cc23)c1 | -144% (inactive)
Cc1cc(C)cc(NS(=O)(=O)c2ccc(Oc3ncc(C(F)(F)F)cc3Cl)cc2)c1 | 24% (active)
Cc1[nH]nc(-c2ccc(OCc3cnn(-c4ccccc4)c3)cc2O)c1Oc1ccc(Cl)cc1 | -10.7% (inactive)
COc1cccc(NC(=O)C2C(c3ccccc3)C2(Cl)Cl)c1 (stereo not given) | 19.8% (active)
Cc1csc(NC(=O)CSc2nnc(-c3cccnc3)o2)n1 | -10.7% (inactive)
CCC1(C)Cc2c(sc3nnn(CC(=O)Nc4ccc(Cl)cc4)c(=O)c23)CO1 (stereo not given) | 20.1% (active)
CCC[C@H]1C(=O)CC[C@@]23CCCN2C(=O)CCC[C@@H]13 | -1.01% (inactive)
O=C1C(=O)N(Cc2ccc(-c3ccsc3)cc2)c2ccc(OC(F)(F)F)cc21 | 3.17% (inactive)
CCCC(=O)Nc1ccc(C(=O)NCCCn2ccnc2)cc1 | -4.06% (inactive)
Cc1cc(Nc2ccccc2)n(C(=O)c2ccc(N)cc2)n1 | 21.3% (active)
CC(C)Oc1ccc(CC(=O)NNC(=S)Nc2ccc(Br)cc2)cc1 | 23.5% (active)
